Shiga toxin inh: blocks Shiga toxin action in Vero cells. inhibition, % at 38.7 µM. Vero cells, Shiga toxin protein synthesis inhibition reporter. 9.2% of 290,000 active. AID 2315; in the data active = inhibition mostly above about 28%, no sharp cut-off; inactive = mostly below about 43%; also: 0% is about no effect
Cycloheximide cs: counter-screen for Shiga toxin inhibitors: cycloheximide protein synthesis inhibition. cell reporter, cycloheximide protein synthesis inhibition counterscreen. max response, %. 12% of 300,000 active. AID 2314; in the data active = max response mostly above about 13%, no sharp cut-off; inactive = mostly below about 14%; also: read at 38.3 µM for the half of the compounds with a filed dose; 0% is about no effect
Tb PYK inh: inhibitors of Trypanosoma brucei pyruvate kinase. Q57TT1. TbPYK enzyme, Kinase-Glo Plus ATP luminescence, 45 min. 0.12% of 410,000 active. Potency, µM (top dose mostly 76.8 µM), for inactives: at the highest dose activity, negative = inhibition, usual class: inhibitors; also: potency is read from the fitted curve at half-maximal effect; % is scaled to controls: 0 for no effect and ±100 for the full control effect; nearly all actives have a fitted effect of over 50% in size
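Quantitative HTS: titrated library compounds versus trypanosomal pyruvate kinase in TEA buffer (pH 7.2) containing KCl, MgCl2, BSA and Tween-20. Reactions were initiated with ADP, 130 uM final. Kinase-Glo Plus luminescence was read after 45 min at RT.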
LmPK inh: inhibitors of Leishmania mexicana pyruvate kinase. AID 1721. purified LmPK, Kinase-Glo ATP luminescence, 1 h. Potency, µM (titrated, usually from 57.5 µM), without a hit: at the top dose activity change, negative = inhibition, usual class: inhibitors. 0.37% of 290,000 active; also: potency is read from the fitted curve at half-maximal effect; % is scaled to controls: 0 for no effect and ±100 for the full control effect
Target sequence (Q27686 whole entry, looked up): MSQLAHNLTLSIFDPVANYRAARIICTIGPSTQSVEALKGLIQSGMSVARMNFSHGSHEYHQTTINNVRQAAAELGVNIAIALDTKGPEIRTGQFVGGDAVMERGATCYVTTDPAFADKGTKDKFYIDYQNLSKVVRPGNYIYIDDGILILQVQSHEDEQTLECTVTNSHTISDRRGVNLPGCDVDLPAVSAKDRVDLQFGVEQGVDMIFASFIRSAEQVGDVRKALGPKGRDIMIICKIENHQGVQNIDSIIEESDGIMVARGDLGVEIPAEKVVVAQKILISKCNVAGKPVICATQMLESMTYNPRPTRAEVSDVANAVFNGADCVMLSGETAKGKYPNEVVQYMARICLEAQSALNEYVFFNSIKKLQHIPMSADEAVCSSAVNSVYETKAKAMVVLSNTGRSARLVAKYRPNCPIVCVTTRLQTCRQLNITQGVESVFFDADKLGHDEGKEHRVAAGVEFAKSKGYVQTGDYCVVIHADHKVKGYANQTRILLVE
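Screened at intermediate enzyme activity to detect both inhibitors and activators: LmPK at 0.1 nM, with a 0.5 nM enzyme column as activation reference. PEP 0.5 mM, ADP 0.1 mM; ATP detected by luminescence after 1 h.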
Giardia FBPA inh: blocks Giardia fructose-bisphosphate aldolase activity; AID 2451; purified Giardia FBPA; 0.71% of 290,000 active; A8B2U2; Potency, µM (titrated, usually from 59.6 µM), for the others: top-dose activity, negative = inhibition, usual class: inhibitors; also: potency is read from the fitted curve at half-maximal effect; % is scaled to controls: 0 for no effect and ±100 for the full control effect; nearly all actives have a fitted effect of over 55% in size
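40 nM FBPA preincubated 10 min at RT with compound (up to 57.5 uM final), then substrate plus GAPDH/TPI/NAD/arsenate coupling and diaphorase/resazurin added. Fluorescence read after 20 min at RT, 525/598 nm.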
RE007 growth inh: less growth of the S. pombe RE007 Vpr strain; S. pombe RE007 Vpr strain, BacTiter-Glo ATP luminescence, 24 h; Potency, µM (titrated, usually from 92.2 µM), for the others: top-dose activity change, negative = less growth, hits mostly inhibitors; 0.21% of 360,000 active; AID 651644; active = well fitted falling curve with a large enough effect; inconclusive = small, poorly fitted or top-dose-only effect; inactive = no such curve, though single readings can be large or run the other way; also: potency is read from the fitted curve at half-maximal effect; % is scaled to controls: 0 for no effect and ±100 for the full control effect; nearly all actives have a fitted effect of over 50% in size
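Fission yeast strain RE007, carrying one chromosomally integrated HIV-1 vpr copy, was seeded at OD 0.01 in PMG+AL medium with 23 nL pinned compound. After 24 h at 30 °C and 99% humidity, viability was read by BacTiter-Glo luminescence.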
* hit, by the source's call; ? = inconclusive; . = no result shown; [ ] = dose if it differs, or a comment. The entries come from a sample that favours hits as a whole. Unless noted, calls follow the shape of the dose curve; as a rule, active = well fitted curve in the direction sought with a large enough effect; inconclusive = small, poorly fitted or top-dose-only effect, or another doubt; inactive = no such curve, though single readings can be large; an effect the other way counts as inactive or inconclusive.

SMILES | Shiga toxin inh | Cycloheximide cs | Tb PYK inh | LmPK inh | Giardia FBPA inh | RE007 growth inh
Cc1ccsc1/C=C1/C(=O)NN(c2ccccc2)C1=O | 82* | 40* | -1% | ? | ? | -10%
CC(C)CC(=O)NC(=S)Nc1cccc(NC(=O)c2ccccc2)c1 | -7 | -5 | -14% | 1% | 2% | -11%
COc1cccc(C(=O)Nc2ccc3nc(SCC(=O)N4CCc5ccccc54)sc3c2)c1 | . | . | 0% | . | . | .
CCOC(=O)c1c(NC(=O)c2nc(SC)ncc2Cl)sc(C)c1C | . | . | -4% | . | . | .
N/C(=N\OC(=O)c1cc(Cl)ccc1Cl)c1ccncc1 | 74* | 27* | 0% | -2% | 6% | -15%
COc1ccc2[nH]c(S(=O)Cc3ncc(C)c(OC)c3C)nc2n1 (centres undefined) | . | . | -13% | . | . | .
O=C(CSc1nnc(-c2ccccc2)n1Cc1ccco1)Nc1ccc2c(c1)OCCO2 | 48* | 13 | 1% | 5% | 2% | 15%
O=C(NC(=S)N1CCN(c2ccc(O)cc2)CC1)c1ccco1 | . | . | -17% | . | . | 0%
CCC1Oc2ccccc2N(CC(=O)NCc2cc(OC)ccc2OC)C1=O (centres undefined) | . | . | 3% | . | . | .
O=C(COc1ccccc1Cl)Nc1ccccc1C(=O)N1CCCCC1 | 85* | 43* | 2% | -1% | . | -2%
CCCCN1C(=O)c2[nH]nc(-c3ccccc3O)c2C1c1ccc(C(C)(C)C)cc1 (centres undefined) | . | . | 2% | . | . | .
Cc1ccc(NC(=O)CCn2c(=O)c3cccn3c3ccccc32)cc1C | 26* | 11 | -7% | -6% | . | -1%
O=C(O)C(=O)/C(=C\c1cccc(Cl)c1)c1ccc2ccccc2n1 | 110* | 93* | 0% | 0% | -21% | 5%
COc1ccc(OCc2cc(C(=O)N3CCC(c4ccccc4)CC3)no2)c(Cl)c1 | 106* | 78* | -2% | -3% | . | 5%
O=C(NCc1ccccc1Cl)c1ccc(-c2ccccc2)cc1 | 47* | 22* | -9% | -1% | 0% | 0%
COc1cccc(/C=C/C(=O)OCC(=O)Nc2cccc(S(=O)(=O)N(C)C)c2)c1 | 6 | 15* | -3% | 0% | 2% | 23%
NC1=NC(c2ccccc2)N=C(Nc2ccccc2)N1 (centres undefined) | 20 | 14* | . | 1% | -7% | .
COc1ccc(/C=N/OC(=O)Nc2ccc(Cl)cc2)c(OC)c1 | 22 | 25* | 0% | 5% | -3% | -3%
Cc1csc(Nc2ccccc2C(F)(F)F)n1 | 39 | 21* | -2% | -3% | . | ?
CS(=O)(=O)N1CCN(c2ccc(NC(=O)c3ccc(Br)o3)cc2)CC1 | 110* | 43* | -5% | -1% | 8% | -6%
CCOC(=O)/C(=C\c1ccccc1)NC(=O)c1ccccc1 | 41 | 19* | -1% | 0% | 1% | 9%
CCOC(c1cc(OC)cc([N+](=O)[O-])c1OC)C(C)C(OC)[C@@H](C)/C=C/CC(=O)OC (some centres undefined) | . | . | . | . | -1%[12.9 µM] | .
CCOc1ccc2oc(C(=O)OCC(=O)N3C(C)CCCC3C)c(C)c2c1 (centres undefined) | . | . | 0% | . | . | -11%
CCOC(=O)C1(Cc2cccc(Cl)c2)CCCN(C(=O)c2ccc(C)nc2)C1 (centres undefined) | -4 | -2 | 0% | -12% | 1% | 0%
COC(=O)c1sc2cccc(F)c2c1S(=O)(=O)NCc1ccc(Cl)cc1 | . | . | -9% | . | . | .
SMILES | Shiga toxin inh | Cycloheximide cs | Tb PYK inh | LmPK inh | Giardia FBPA inh | RE007 growth inh
CCn1cnc2cc(NC(=O)c3cccs3)ccc21 | 67* | 28* | -1% | -23% | -3% | -18%
Cc1ccc(C(=O)NC(=S)Nc2ccccc2C(F)(F)F)cc1 | 71 | 14 | 8% | 1% | -17% | -8%
Cc1c(C2=CCN(S(=O)(=O)c3ccc(CC(C)C)cc3)CC2)c2ccccc2n1CC(=O)N1CCCC1 | . | . | -2% | . | . | .
Cc1nc2ccccc2c(=O)n1N | 20 | -2 | -9% | 6% | 9% | 0%
CCOC(=O)c1noc2ncn(CC(=O)Nc3ccc(C)c(F)c3)c(=O)c12 | . | . | 6% | . | . | .
COc1ccc2c(c1)c(C(=O)N/N=C/c1cccc(O)c1)c(C)n2C | 28 | -4 | -3% | -3% | -13% | 1%
Cc1nc2c(s1)sc1ccccc12 | 86 | 19* | 2% | -11% | 0% | -2%
CC(=O)Nc1ccc(NC(=O)c2cc(=O)c3ccccc3o2)cc1 | -8 | -4 | -6% | 0% | -6% | 1%
O=c1c2ccccc2nnn1Cc1nnc(-c2ccccc2Br)o1 | 128* | 44* | 6% | 2% | 9% | -8%
O=C(NCCc1ccc(Cl)cc1)c1n[nH]c2ccccc12 | 40* | 16 | 4% | 6% | 4% | -8%
CC(C)(C)c1csc(NC(=O)CSC2=NCCS2)n1 | 16 | 12 | -2% | 2% | 4% | -4%
COC(=O)CSc1nnc2n(-c3ccccc3)c(=O)c3c4c(sc3n12)COC(C(C)C)C4 (centres undefined) | . | . | -12% | . | . | .
Cc1c(NC(=O)c2ccc(-c3cccc([N+](=O)[O-])c3)o2)cccc1-c1nc2cc(Cl)ccc2o1 | . | . | -4% | . | . | .
CCCc1ccc(-c2cc(C(=O)N/N=C/c3ccc([N+](=O)[O-])o3)c3ccccc3n2)cc1 | 59 | 23* | 1% | 3% | -15% | -11%
CCC1(O)CC2CN(CCc3c([nH]c4ccccc34)[C@@](C(=O)OC)(c3cc4c(cc3OC)N(C)C3[C@]45CCN4CC=C[C@@](CC)([C@@H](OC(C)=O)[C@]3(O)C(=O)OC)[C@H]45)C2)C1 (some centres undefined) | . | . | . | . | -4% | .
CCN(C(=O)C1CCN(S(=O)(=O)c2cc(Br)cc3c2N(C(C)=O)CC3)CC1)c1cccc(C)c1 | . | . | 2% | . | . | .
C/C=C/c1ccc(OCCCCOc2ccc(OC)cc2)c(OC)c1 | -4 | -3 | -4% | -2% | 4% | 0%
CC1CCCCN1C(=O)CSc1c2c(nc3cc(Cl)ccc13)CCCC2 (centres undefined) | . | . | 4% | . | . | .
CCc1c(C(=O)NCCc2cccc(C)c2)[nH]c(C)c1C(C)=O | 39 | 5 | 2% | -2% | -6% | 11%
O=Cc1ccc(OCc2ccc3ccccc3c2)cc1 | . | 54* | -2% | 1% | 2% | 1%
CC(=Nc1ccc(O)cc1)c1sc2ccccc2c1O | 95* | 48* | 0% | -1% | -6% | 22%
O=C(CSc1nnc(-c2ccncc2)o1)Oc1ccccc1 | -9 | -2 | -1% | 6% | -1% | 2%
O=C(NCc1ccco1)c1cc(-c2ccccc2)nc2ccccc12 | 53 | 24* | -4% | 3% | 1% | -1%
Cc1ccc(C)c(S(=O)(=O)Nc2cc(SCC(=O)O)c(O)c3ccccc23)c1 | -1 | 14* | 16µM* | 14µM* | 2.2µM* | -30%
COCCN1CN=C(Nc2nc(C)c3ccc(C)cc3n2)NC1 | -14 | -4 | . | -7% | 7% | .

Screens as filed in PubChem BioAssay.
